Results: PubChem BioAssay (NCI)
The panel holds about 83,000 compounds, 20% with a hit somewhere; the sample as a whole holds those more often.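 Single-dose data. Exposure time 48 hours. Values below 10 considered active.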 Unmarked numbers belong to inactive results. Activity calls are given as the source filed them.

Experiments:
Test in all cases: NCI-60 one-dose screen, 48 h (100 = growth as untreated, 0 = no growth, -100 = all killed)
Settings in all cases: 10 µM unless noted
[1] = test system: T-47D breast
[2] = test system: BT-549 breast
[3] = test system: MDA-MB-435 melanoma
[4] = test system: SW-620 colon
[5] = test system: MCF7 breast
[6] = test system: HCT-116 colon
[7] = test system: KM12 colon

CC(C)(C)[Si](C)(C)O[C@H]1C(=O)C=CN2CC=C[C@@H]12
growth [1]: 92% [100 µM]
growth [2]: 137% [100 µM]
growth [3]: 102% [100 µM]
growth [4]: 104% [100 µM]
growth [5]: 96.5% [100 µM]
growth [6]: 92.9% [100 µM]
growth [7]: 104% [100 µM]

O=C(CSc1nnc2n1S(=O)(=O)c1ccccc1N2c1ccccc1)Nc1nc2ccc(F)cc2s1
growth [1]: 98.4%
growth [2]: 97.1%
growth [3]: 101%
growth [4]: 109%
growth [5]: 93.5%
growth [6]: 93.5%
growth [7]: 108%

COc1ccc2[nH]cc(C(c3cc(F)cc(F)c3)c3c[nH]c4ccc(OC)cc34)c2c1
growth [1]: 43.1%
growth [2]: 183%
growth [3]: 93.4%
growth [4]: 81.6%
growth [5]: 55.4%
growth [6]: 52.9%
growth [7]: 83.6%

Cc1ccc(-c2csc(NC(=O)CN3CCN(c4cc5c(cc4F)c(=O)c(C(=O)O)cn5C4CC4)CC3)n2)cc1
growth [1]: 6.74% (active)
growth [2]: 16.2%
growth [3]: 14.4%
growth [4]: 27.4%
growth [5]: 6.16% (active)
growth [6]: 14.2%
growth [7]: 8.87% (active)

Oc1c(Cl)cc(Cl)c2ccc(Cn3cc(-c4cc(C(F)(F)F)cc(C(F)(F)F)c4)nn3)nc12
growth [1]: 33.7%
growth [2]: 66%
growth [3]: 43.5%
growth [4]: 4.61% (active)
growth [5]: 21.2%
growth [6]: 1.78% (active)
growth [7]: 102%

CCCCCOc1ccc(C(=O)/C(Br)=C/C(=O)O)cc1
growth [1]: 92.6%
growth [2]: 110%
growth [3]: 104%
growth [4]: 111%
growth [5]: 91.7%
growth [6]: 89.2%
growth [7]: 107%

CCCc1cc(NC)nc(S(=O)(=O)CC)n1
growth [1]: 111%
growth [2]: 105%
growth [3]: 104%
growth [4]: 105%
growth [5]: 92.1%
growth [6]: 100%
growth [7]: 113%

O=S(=O)(Nc1ccc(Cl)cc1)c1ccc(-c2cnc(C3CC3)o2)cc1
growth [1]: 22.6%
growth [2]: 51.8%
growth [3]: -3.04% (active)
growth [4]: 17.4%
growth [5]: 18.7%
growth [6]: 21.2%
growth [7]: 20.9%

COC(=O)[C@]1(C)CCC[C@]2(C)[C@H]3C[C@H]4C(C(C)C)=C[C@]3(CC[C@H]21)[C@H]1[C@@H]4[C@@H](OCCC#N)CC[C@@H]1OCCC#N
growth [1]: 9.81% (active)
growth [2]: 19.8%
growth [3]: 42.7%
growth [4]: 47.8%
growth [5]: 9.07% (active)
growth [6]: 15.4%
growth [7]: 40.2%

OCCCC1CCN(C(Cc2ccccc2)c2ccccc2)CC1 (stereo unspecified)
growth [1]: 56.9%
growth [2]: 79.8%
growth [3]: 96.4%
growth [4]: 107%
growth [5]: 94.6%
growth [6]: 83.9%
growth [7]: 94.7%

O=C(CSc1nc2ccc([N+](=O)[O-])cc2[nH]1)Nc1cccc(C(F)(F)F)c1
growth [1]: 6.1% (active)
growth [2]: 16.5%
growth [3]: 13.8%
growth [4]: 28.2%
growth [5]: 15.7%
growth [6]: 12.8%
growth [7]: 17.1%

O=C(N/N=C/c1ccc(F)cc1)c1ccc(C(F)(F)F)nc1Nc1cccc(C(F)(F)F)c1
growth [1]: -3.3% (active)
growth [2]: 1.7% (active)
growth [3]: 24.8%
growth [4]: 5.48% (active)
growth [5]: -18.6% (active)
growth [6]: 10.1%
growth [7]: -4.29% (active)

CCCCN1C(=O)/C(=c2\sc3n(c2=O)C2C(NN=3)N(CC)C(=O)N2CC)c2ccccc21 (stereo unspecified)
growth [1]: 20.5%
growth [2]: 20.6%
growth [3]: -34% (active)
growth [4]: 28.3%
growth [5]: 5.32% (active)
growth [6]: 3.15% (active)
growth [7]: 16.1%

Nc1ncnc2c1N=C(c1ccc3c(c1)OCO3)CC(c1ccc([N+](=O)[O-])cc1)N2 (stereo unspecified)
growth [1]: 72.4%
growth [2]: 96.2%
growth [3]: 79.8%
growth [4]: 81.5%
growth [5]: 63.2%
growth [6]: 66.6%
growth [7]: 78.4%

O=C(NNc1nccc(Nc2ccc(S(=O)(=O)Nc3ccncc3)cc2)n1)c1ccccc1
growth [1]: 92.6%
growth [2]: 89.5%
growth [3]: 105%
growth [4]: 106%
growth [5]: 94%
growth [6]: 99.2%
growth [7]: 101%

O=C(c1ccc(-c2ccccc2)cc1)c1ccc([N+](=O)[O-])cc1
growth [1]: 92.8%
growth [2]: 94.5%
growth [3]: 92.6%
growth [4]: 101%
growth [5]: 95.9%
growth [6]: 92.6%
growth [7]: 97%

Fc1cc(F)cc(C(c2c[nH]c3ccccc23)c2c[nH]c3ccccc23)c1
growth [1]: 97%
growth [2]: 135%
growth [3]: 103%
growth [4]: 93%
growth [5]: 110%
growth [6]: 89.8%
growth [7]: 97.5%

Fc1cc2c(cc1Cl)N(c1ncnc3ccc(-c4cnc5[nH]ncc5c4)cc13)CC2
growth [1]: 17.8%
growth [2]: 62.8%
growth [3]: 74.1%
growth [4]: 80.2%
growth [5]: 30.9%
growth [6]: 70.3%
growth [7]: 77.8%
